The supplement of paper PMC11732987, “Enantioselective OTUD7B fragment discovery through chemoproteomics screening and high-throughput optimisation” (Communications Chemistry, 2025)

Assays:
Test in all cases: log2 ratio of Biotin-Ahx-Ub-VS probe labelling (fragment/DMSO); higher = less target engagement (more negative = stronger competition), active = hit call of the paper (q ≤ 0.05, log2 ratio ≤ -1)
Settings in all cases: compound concentration: 200 uM; treatment time: 3 h
USP34 = USP34 (UniProt Q70CQ2)
USP34, sequence (Q70CQ2 whole entry, the tested form may be a part): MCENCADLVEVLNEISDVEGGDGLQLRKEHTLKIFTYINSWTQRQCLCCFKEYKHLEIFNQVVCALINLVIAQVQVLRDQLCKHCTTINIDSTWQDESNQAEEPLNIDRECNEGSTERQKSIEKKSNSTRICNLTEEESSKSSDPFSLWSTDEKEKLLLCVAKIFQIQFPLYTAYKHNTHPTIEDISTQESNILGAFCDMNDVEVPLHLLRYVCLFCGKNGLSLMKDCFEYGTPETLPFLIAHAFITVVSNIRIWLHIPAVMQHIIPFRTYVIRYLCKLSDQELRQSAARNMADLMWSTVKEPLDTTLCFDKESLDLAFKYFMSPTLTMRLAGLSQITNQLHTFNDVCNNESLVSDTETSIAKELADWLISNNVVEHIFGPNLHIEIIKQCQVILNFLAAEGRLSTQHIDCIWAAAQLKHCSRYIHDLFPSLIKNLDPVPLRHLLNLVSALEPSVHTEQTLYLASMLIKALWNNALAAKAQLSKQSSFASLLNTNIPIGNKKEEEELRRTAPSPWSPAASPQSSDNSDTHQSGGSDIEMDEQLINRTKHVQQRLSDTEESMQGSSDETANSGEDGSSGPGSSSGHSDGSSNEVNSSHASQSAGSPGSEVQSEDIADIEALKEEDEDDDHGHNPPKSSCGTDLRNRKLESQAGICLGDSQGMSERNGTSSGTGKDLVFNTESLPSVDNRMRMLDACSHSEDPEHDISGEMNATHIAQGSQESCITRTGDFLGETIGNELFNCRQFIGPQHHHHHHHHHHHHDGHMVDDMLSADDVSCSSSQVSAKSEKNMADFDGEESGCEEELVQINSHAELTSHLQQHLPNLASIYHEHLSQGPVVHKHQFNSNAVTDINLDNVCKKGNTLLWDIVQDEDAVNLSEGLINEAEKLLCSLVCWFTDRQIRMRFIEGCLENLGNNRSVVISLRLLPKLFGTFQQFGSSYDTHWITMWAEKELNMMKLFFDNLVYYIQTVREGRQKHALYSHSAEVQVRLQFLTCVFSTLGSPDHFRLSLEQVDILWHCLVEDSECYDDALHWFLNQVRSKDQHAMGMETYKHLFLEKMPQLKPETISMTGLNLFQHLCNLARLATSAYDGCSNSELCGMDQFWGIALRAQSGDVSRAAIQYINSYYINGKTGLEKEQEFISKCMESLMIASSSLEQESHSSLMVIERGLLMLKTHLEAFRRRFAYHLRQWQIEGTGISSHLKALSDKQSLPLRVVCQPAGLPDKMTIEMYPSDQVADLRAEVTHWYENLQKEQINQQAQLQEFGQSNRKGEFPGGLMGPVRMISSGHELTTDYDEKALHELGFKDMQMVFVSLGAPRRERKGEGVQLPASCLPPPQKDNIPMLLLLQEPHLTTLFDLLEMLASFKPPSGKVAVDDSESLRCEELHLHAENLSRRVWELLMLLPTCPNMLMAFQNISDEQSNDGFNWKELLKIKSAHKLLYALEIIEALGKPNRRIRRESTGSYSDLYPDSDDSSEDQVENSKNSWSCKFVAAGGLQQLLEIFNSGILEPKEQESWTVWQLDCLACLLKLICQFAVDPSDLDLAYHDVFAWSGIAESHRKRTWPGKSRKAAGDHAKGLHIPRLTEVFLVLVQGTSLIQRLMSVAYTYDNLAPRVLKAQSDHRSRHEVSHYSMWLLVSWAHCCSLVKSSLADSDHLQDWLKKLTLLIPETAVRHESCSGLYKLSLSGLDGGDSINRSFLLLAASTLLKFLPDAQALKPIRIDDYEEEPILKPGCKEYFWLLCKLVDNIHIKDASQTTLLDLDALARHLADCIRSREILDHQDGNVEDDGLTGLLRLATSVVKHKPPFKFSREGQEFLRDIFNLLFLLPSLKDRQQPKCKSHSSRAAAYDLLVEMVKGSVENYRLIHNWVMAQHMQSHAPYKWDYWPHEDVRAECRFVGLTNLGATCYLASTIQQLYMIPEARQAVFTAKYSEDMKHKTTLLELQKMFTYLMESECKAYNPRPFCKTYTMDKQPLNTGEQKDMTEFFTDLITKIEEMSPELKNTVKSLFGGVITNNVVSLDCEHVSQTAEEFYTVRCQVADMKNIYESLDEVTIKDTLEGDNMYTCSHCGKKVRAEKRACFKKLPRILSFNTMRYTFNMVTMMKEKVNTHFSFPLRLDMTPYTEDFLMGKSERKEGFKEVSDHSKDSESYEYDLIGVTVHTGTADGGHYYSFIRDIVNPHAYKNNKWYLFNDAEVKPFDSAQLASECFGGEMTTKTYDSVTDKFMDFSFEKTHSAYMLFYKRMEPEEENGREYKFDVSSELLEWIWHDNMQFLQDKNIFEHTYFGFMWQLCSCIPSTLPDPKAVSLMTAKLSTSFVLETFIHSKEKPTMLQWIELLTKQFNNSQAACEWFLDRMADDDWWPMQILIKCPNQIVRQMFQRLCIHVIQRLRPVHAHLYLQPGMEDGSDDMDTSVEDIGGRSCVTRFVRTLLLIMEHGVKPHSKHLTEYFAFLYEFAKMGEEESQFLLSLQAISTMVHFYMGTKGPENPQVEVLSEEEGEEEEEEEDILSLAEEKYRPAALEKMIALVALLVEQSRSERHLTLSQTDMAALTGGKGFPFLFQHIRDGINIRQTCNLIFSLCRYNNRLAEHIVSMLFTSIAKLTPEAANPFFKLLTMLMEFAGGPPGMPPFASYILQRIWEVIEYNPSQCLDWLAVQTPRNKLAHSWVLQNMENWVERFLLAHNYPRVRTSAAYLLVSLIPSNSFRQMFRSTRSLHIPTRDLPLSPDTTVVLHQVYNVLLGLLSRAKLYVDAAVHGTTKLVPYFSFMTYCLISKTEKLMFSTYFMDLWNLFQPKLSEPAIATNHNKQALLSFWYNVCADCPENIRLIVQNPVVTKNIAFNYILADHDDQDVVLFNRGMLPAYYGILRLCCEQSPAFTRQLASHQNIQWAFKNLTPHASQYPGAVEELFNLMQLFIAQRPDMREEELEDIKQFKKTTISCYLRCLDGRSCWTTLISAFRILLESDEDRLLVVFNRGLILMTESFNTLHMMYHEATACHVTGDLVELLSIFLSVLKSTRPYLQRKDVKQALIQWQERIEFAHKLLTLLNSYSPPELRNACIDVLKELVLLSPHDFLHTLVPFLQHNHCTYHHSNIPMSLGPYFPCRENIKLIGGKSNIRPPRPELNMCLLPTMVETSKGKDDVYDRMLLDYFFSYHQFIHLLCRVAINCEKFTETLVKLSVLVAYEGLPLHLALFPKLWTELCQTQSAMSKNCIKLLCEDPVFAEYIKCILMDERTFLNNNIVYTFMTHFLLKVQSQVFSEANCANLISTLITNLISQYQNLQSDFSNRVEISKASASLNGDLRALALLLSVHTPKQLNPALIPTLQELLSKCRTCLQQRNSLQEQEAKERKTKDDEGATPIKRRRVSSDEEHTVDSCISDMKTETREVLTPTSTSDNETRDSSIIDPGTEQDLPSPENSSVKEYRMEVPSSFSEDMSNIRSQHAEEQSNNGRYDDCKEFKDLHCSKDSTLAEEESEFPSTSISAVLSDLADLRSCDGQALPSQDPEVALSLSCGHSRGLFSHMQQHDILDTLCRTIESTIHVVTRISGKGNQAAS
Procedure, shortened: (§1)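 Labelled DUBs were enriched with NeutrAvidin, digested with LysC and trypsin, and run by diaPASEF LC-MS/MS. The labelling used Biotin-Ahx-Ub-VS at 0.5 µM final for 1 h on HEK293T lysate (495 µg per sample) previously treated in triplicate with fragment at 200 µM or vehicle for 3 h. Values are average log2 fragment/vehicle ratios by unpaired t-test on global-median-normalised Spectronaut quantities of proteins with ≥2 unique peptides.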

USP36 = molecular target: T1, USP36 (UniProt Q9P275)
T1 sequence (whole entry): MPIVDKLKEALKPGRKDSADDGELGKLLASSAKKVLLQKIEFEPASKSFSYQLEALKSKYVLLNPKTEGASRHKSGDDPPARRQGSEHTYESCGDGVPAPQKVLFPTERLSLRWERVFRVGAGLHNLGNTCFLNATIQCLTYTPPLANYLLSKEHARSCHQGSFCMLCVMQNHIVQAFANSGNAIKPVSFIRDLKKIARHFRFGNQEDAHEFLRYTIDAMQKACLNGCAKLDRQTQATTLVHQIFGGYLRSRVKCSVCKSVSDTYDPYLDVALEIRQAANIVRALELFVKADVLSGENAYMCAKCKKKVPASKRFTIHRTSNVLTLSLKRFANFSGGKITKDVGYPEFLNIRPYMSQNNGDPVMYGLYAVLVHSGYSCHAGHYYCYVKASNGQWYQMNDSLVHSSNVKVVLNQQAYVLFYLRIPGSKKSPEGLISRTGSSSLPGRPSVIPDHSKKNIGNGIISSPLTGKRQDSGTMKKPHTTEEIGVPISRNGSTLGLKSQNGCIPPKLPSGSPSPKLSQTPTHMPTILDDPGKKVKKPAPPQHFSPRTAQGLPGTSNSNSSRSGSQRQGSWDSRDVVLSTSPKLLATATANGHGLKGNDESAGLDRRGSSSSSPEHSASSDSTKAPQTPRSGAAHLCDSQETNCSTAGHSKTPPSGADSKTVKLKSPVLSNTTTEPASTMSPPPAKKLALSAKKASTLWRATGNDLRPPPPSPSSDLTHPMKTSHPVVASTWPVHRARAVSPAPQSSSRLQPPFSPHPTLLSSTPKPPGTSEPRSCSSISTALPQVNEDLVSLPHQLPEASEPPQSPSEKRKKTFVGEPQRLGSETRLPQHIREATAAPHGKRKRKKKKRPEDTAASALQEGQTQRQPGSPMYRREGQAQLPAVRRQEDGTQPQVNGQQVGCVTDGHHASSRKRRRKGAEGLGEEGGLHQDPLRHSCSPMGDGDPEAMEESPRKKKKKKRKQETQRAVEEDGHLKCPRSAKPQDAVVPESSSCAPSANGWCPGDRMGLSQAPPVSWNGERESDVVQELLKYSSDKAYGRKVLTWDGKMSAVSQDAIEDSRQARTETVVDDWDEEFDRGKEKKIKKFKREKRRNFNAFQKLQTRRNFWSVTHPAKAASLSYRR
Procedure, shortened: as §1

USP38 = molecular target: T2, USP38 (UniProt Q8NB14)
T2 sequence (whole entry): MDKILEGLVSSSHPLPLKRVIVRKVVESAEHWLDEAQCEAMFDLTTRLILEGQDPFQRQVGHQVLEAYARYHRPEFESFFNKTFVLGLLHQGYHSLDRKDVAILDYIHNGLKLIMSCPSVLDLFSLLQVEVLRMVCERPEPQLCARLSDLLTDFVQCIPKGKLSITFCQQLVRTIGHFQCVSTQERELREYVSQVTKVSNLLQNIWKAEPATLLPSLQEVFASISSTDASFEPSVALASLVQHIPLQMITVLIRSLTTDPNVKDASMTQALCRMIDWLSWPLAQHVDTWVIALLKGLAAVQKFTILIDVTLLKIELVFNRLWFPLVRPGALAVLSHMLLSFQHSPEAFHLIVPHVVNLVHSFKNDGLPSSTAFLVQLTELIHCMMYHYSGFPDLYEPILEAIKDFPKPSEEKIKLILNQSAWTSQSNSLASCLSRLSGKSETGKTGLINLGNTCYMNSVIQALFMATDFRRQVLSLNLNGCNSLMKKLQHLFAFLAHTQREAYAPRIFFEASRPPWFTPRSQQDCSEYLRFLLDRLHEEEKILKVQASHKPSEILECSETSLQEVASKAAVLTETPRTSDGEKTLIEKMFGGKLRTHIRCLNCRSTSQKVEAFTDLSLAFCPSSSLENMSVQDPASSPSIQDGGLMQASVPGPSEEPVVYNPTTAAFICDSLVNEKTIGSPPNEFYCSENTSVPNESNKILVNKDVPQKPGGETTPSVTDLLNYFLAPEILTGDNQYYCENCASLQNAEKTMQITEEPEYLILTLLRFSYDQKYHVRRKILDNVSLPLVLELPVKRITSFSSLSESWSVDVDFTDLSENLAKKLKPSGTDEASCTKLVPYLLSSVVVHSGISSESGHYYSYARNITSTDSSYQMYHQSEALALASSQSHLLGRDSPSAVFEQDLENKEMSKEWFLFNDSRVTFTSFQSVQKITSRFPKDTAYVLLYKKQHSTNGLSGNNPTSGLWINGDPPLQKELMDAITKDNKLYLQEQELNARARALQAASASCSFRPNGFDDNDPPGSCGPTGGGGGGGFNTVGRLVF
Procedure, shortened: as §1

USP39 = molecular target: T3, USP39 (UniProt Q53GS9)
T3 sequence (whole entry): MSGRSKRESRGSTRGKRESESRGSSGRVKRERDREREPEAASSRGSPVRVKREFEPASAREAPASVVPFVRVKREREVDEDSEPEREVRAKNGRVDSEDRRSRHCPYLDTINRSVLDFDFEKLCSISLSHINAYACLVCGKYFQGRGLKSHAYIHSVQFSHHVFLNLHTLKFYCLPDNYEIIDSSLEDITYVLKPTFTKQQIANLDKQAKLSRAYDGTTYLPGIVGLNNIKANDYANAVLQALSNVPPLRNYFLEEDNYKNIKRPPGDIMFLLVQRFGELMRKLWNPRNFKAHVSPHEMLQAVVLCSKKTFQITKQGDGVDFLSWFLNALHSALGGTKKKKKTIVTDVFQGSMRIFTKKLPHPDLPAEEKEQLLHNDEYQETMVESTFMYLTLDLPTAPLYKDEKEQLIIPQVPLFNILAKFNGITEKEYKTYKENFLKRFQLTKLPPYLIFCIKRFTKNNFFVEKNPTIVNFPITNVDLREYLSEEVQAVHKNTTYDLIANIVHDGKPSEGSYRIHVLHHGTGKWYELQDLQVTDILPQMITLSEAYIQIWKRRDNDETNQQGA
Procedure, shortened: as §1

USP4 = molecular target: T4, USP4 (UniProt Q13107)
T4 sequence (whole entry): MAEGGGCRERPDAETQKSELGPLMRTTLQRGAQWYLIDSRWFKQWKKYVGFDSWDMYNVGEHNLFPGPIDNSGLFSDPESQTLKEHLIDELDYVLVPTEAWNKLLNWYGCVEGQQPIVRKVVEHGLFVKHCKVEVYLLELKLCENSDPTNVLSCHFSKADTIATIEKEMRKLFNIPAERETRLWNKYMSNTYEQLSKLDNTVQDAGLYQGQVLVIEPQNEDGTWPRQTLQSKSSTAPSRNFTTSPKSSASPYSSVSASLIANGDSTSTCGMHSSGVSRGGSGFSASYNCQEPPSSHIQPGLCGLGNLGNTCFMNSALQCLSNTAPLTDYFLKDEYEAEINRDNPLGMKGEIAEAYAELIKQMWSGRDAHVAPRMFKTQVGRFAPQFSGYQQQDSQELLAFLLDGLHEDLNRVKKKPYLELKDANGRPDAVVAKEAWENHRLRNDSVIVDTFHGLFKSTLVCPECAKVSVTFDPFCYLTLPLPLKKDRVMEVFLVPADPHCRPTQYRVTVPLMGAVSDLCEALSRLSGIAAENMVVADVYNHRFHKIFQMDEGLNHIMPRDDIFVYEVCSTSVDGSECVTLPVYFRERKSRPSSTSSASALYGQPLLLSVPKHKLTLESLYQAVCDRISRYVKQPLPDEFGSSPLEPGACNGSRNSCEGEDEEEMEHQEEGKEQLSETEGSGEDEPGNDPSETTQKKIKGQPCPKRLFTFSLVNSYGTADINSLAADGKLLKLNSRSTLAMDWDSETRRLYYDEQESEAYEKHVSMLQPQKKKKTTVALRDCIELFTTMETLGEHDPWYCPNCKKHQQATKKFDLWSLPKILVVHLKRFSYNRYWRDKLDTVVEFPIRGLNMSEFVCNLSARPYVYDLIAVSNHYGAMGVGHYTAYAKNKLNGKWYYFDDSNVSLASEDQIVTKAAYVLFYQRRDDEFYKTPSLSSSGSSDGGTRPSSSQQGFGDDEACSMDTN
Procedure, shortened: as §1

Measured: log2 ratio of Biotin-Ahx-Ub-VS probe labelling

Cc1nc(-c2cccc(NC(=O)CCl)c2)cs1
inactive: USP34 -0.392 | USP36 0.0209 | USP38 -0.179 | USP39 0.188 | USP4 -0.239
